# According to PubChem BioAssay (NCI):
# The panel holds about 83,000 compounds, 20% with a hit somewhere; the sample as a whole holds those more often.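 Activity criterion: percent growth below 10, measured after cells in 96-well plates were exposed to a single compound concentration for 48 hours.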 Values without a mark were called inactive. The source made the active and inactive calls.
# Tested on: SR leukemia
# Experiment: NCI-60 one-dose screen, 48 h (100 = growth as untreated, 0 = no growth, -100 = all killed)
# Conditions: 10 µM
row,SMILES,growth [%]
1,Nc1ccccc1NC(=O)c1ccc(CCCC(=O)Nc2ccc(C3CC3N)cc2)cc1 (stereo not drawn),31.5
2,Cc1c(O)c(=O)ccn1C1CCC(CC2CCC(n3ccc(=O)c(O)c3C)CC2)CC1 (stereo not drawn),41.8
3,Cc1c2cnccc2c(C)c2c1oc1ccccc12,21.2

# Tested on: OVCAR-8 ovarian
# Experiment: as above
# Conditions: 10 µM
row,SMILES,growth
1,COc1ccc2nc(Cl)c(Cn3nnc(Cc4ccccc4)n3)cc2c1,40.5%
2,C=C/C(C)=C/C[C@]1(C)[C@H](C)[C@@H](OC(=O)CCC)[C@H](O)[C@@]23C(=C[C@H](OC)C[C@@H]12)[C@@H](OC(=O)CCC)O[C@H]3OC(C)=O,-60.4% (active)
3,COc1ccc(-c2cc(-c3cc(OC)ccc3OC)nc(N)c2C#N)cc1,39.5%
4,COc1ccc(-c2nn(-c3cccc(Cl)c3)cc2-c2cc(-c3ccccc3)nc(N)n2)cc1,67.9%
5,COc1ccccc1-n1c(-c2sc(NC(C)=O)nc2C)n[nH]c1=S,108%
6,COc1cc2c3c(n(C4CCN(C)CC4)c(=O)c2cc1OC)-c1cc2c(cc1C3=O)OCO2,19.4%
7,COc1cc(-c2ccc[nH]2)[nH]c1/C=C1\N=C(C)C(C(=O)NC(C)C)=C1C,14.7%
8,COc1ccc(-c2nn(-c3cccc(Cl)c3)cc2C=C(C#N)C#N)cc1,24.2%
9,Fc1ccc2[nH]cc(-c3nc(-c4ccsc4)cs3)c2c1,94.4%
10,CCn1c2ccc(O)cc2c2c(C)c3c[n+](C)ccc3c(C)c21,32.4%
11,CC[C@H]1OC(=O)[C@H](C)[C@@H](O[C@H]2C[C@@](C)(OC)[C@@H](O)[C@H](C)O2)[C@H](C)[C@@H](O[C@@H]2O[C@H](C)C[C@H](N(C)C)[C@H]2O)[C@](C)(OC)C/C(C)=C2/O[C@@]1(C)C=C2C,78.5%
12,N#Cc1c(-c2ccc(Cl)cc2)cc(-c2cc(O)ccc2O)nc1N,1.52% (active)
13,COc1cc2c3c(n([C@@H]4CCOC4)c(=O)c2cc1OC)-c1cc2c(cc1C3=O)OCO2,36.7%
14,COc1ccc(-c2cc(-c3ccccc3)nc(SCCCCCCC(=O)NO)n2)cc1,43.7%
15,COc1ccc(-c2nn(-c3cccc(Cl)c3)cc2-c2c(C#N)c(=O)n3[nH]c(-c4ccccc4)nc3c2C#N)cc1,110%
16,Clc1nc2ccccc2cc1Cn1nnc(Cc2ccccc2)n1,71.6%
17,CN1CCc2c(sc3nc4n(-c5ccc(Cl)cc5)cnn4c(=O)c23)C1,100%
18,O=C(CCCCNC(=O)c1nc(-c2ccccc2)n(-c2ccccc2)n1)NO,51%
19,Cc1c2c[n+](C(C)C)ccc2c(C)c2c1[nH]c1ccccc12,15.9%
20,Cc1c2cnccc2c(C)c2c1c1cc(O)ccc1n2C(C)C,7.98% (active)

row,SMILES,growth
1,CC(C)(C)OC(=O)CN1CCc2c(sc3ncnc(N/N=C/c4cccc5ccccc45)c23)C1,35.6%
2,Nc1nc(-c2cccnc2)nc2c1sc(=S)n2-c1ccccc1,101%
3,CC(C)(C)OC(=O)N1CCc2c(sc3ncnc(N/N=C/c4cccc(Br)c4)c23)C1,46.6%
4,O=C(CCCSc1nc(-c2ccc(Cl)cc2)cc(-c2ccc(Cl)cc2)n1)NO,13.7%
5,CN1CCc2c(sc3nc4n(-c5ccc(Cl)cc5)c(=O)[nH]n4c(=O)c23)C1,93%
6,CCNc1nc(C(F)(F)F)nc2c1sc(=S)n2-c1ccccc1,96.1%
7,IC(I)I,107%
8,Cc1cc(NC(=O)c2ccc(C)c(Nc3nccc(-c4cccnc4)n3)c2)cc(-n2cnc(C)c2)c1,61.3%
9,c1cncc(-c2csc(-c3c[nH]c4ccccc34)n2)c1,95.8%
10,Cc1ccc(NC(=S)NNC(=S)Nc2ccc(C)cc2)cc1,76%
11,Cc1ccc(C2=NN(c3ccc(S(C)(=O)=O)cc3)C(=O)CC2)cc1,31.8%
12,CCc1ccc(C2=NN(c3ccc(S(C)(=O)=O)cc3)C(=O)CC2)cc1,39.1%
13,COc1ccc(-c2nn(-c3cccc(Cl)c3)cc2/C=C2\NC(=S)N(c3ccc(Cl)cc3)C2=O)cc1,21.9%
14,COc1ccc(-c2nn(-c3cccc(Cl)c3)cc2-c2c(C#N)c(=O)n3[nH]c(-c4ccc(C)cc4)nc3c2C#N)cc1,14.3%
15,c1cnc2[nH]cc(-c3nc(-c4ccsc4)cs3)c2c1,96.9%
16,O=C1NC(=O)c2c(CCCSc3nc4ccccc4c(=O)n3CCc3ccccc3)cccc21,83.7%
17,CCOC(=O)c1sc2ncnc(Nc3ccc4c(cnn4C(=O)Nc4ccc(C)c(Cl)c4)c3)c2c1C,102%
18,Nc1ccccc1NC(=O)c1ccc(CCCC(=O)Nc2ccc(C3CC3N)cc2)cc1 (stereo not drawn),17.3%
19,Cc1c(O)c(=O)ccn1C1CCC(CC2CCC(n3ccc(=O)c(O)c3C)CC2)CC1 (stereo not drawn),33.5%
20,Cc1c2cnccc2c(C)c2c1oc1ccccc12,71.1%
